Measurements from PubChem BioAssay (NCI).
The panel holds about 79,000 compounds, 15% with a hit somewhere; the sample as a whole holds those more often. Cut-off read from the data, not from the text of the source: active = growth inhibition above about 70%; inactive = the rest.

What was measured:
[1] = NCI Yeast Anticancer Drug Screen. Data for the rad50 strain (AID 155);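 note: 0% = growth of vehicle-only cultures of the same strain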; settings: S. cerevisiae rad50 strain growth inhibition; at 50.0 µM; stronger effect = higher value
In short: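 Vehicle-treated cultures provide the reference for the growth inhibition reported for compound-exposed, repair-deficient yeast.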

[2] = NCI Yeast Anticancer Drug Screen. Data for the mec2-1 strain (AID 157); settings: S. cerevisiae mec2-1 strain, at 50.0 µM, stronger effect = higher value
In short: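 Vehicle-treated cultures served as reference for growth inhibition of compound-exposed mec2-1 yeast.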

[3] = NCI Yeast Anticancer Drug Screen. Data for the sgs1 mgt1 strain (AID 161);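 note: 0% = growth of cultures given vehicle only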; settings: S. cerevisiae sgs1 mgt1 strain, at 50.0 µM, stronger effect = higher value
In short: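 Inhibition of yeast growth, normalised to vehicle-treated controls, is reported for a strain bearing genetic alterations in DNA damage repair.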

[4] = NCI Yeast Anticancer Drug Screen. Data for the cln2 rad14 strain (AID 165);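 note: 0% = growth equal to vehicle treated cultures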; settings: S. cerevisiae cln2 rad14 strain, at 50.0 µM, stronger effect = higher value
In short: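 Each compound was tested on cln2 rad14 yeast. Inhibition of growth was calculated against vehicle-exposed controls.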

[5] = NCI Yeast Anticancer Drug Screen. Data for the bub3 strain (AID 167); settings: S. cerevisiae bub3 mutant strain, at 50.0 µM, stronger effect = higher value
In short: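 Mutant yeast screening strain plus compound; vehicle-treated cultures serve as the 0% inhibition reference.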

[6] = NCI Yeast Anticancer Drug Screen. Data for the mlh1 rad18 strain (AID 175); settings: S. cerevisiae mlh1 rad18 strain growth inhibition; at 50.0 µM; stronger effect = higher value
In short: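 Vehicle-treated cultures served as the reference for growth inhibition in a yeast strain carrying DNA damage repair alterations exposed to each compound.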

Measured: growth inhibition

COC1=NS(=O)(=O)C2(O1)c1ccccc1-c1ccccc12
inactive: [1] 15.2% | [2] 17.2% | [3] 11.4% | [4] 13.2% | [5] 25.8% | [6] 12.3%

N#CCCCCCCl
inactive: [1] -9.35% | [2] -26.9% | [3] 10.2% | [4] 4.05% | [5] -15.6% | [6] 14.8%

CC(=O)c1ccc2ccccc2c1
inactive: [1] 24.4% | [2] 7.8% | [3] 4.3% | [4] 2.75% | [5] -0.1% | [6] 16.2%

C=NC1CCCCC1
inactive: [1] 0.95% | [2] -3.75% | [3] -10.6% | [4] 2% | [5] 14.7% | [6] 3.75%

NNC(=O)C(=O)N/N=C(\CCC(=O)Nc1ccc(Cl)cc1)Cc1nc2ccccc2s1
inactive: [1] 28.2% | [2] 28.2% | [3] 30.4% | [4] 9.65% | [5] 12.3% | [6] 36.2%

C=C1OC(=O)C(N)=C1C(C)=O
inactive: [1] -2.65% | [2] 23.7% | [3] 9.05% | [4] -5.2% | [5] 3.9% | [6] 12.4%

CC(=O)Nc1nc2nccn2c(=O)[nH]1
inactive: [1] -5.7% | [2] -3.1% | [3] -6.5% | [4] -28.3% | [5] -2.4% | [6] 2%

C/C(N=NS(=O)(=O)c1ccccc1)=C1\C=CC=CN1O
inactive: [1] -7.9% | [2] -1.5% | [3] -4.55% | [4] 2.5% | [5] 12.9% | [6] -9%

CC(=O)C(CCCCCCCCCCC(C(C)=O)C(C)=O)C(C)=O
inactive: [1] -9.3% | [2] -2.75% | [3] -5.05% | [4] -38.6% | [5] -6% | [6] -10.2%

C=C(C(=O)O)C1CC[C@@]2(C)CC(O)CC(=C)C2C1 (stereo partly specified)
inactive: [1] 16.4% | [2] -0.95% | [3] -8.1% | [4] 5.3% | [5] -2.9% | [6] 14.7%

COc1cccc2c1C(=O)c1c(O)c3c(c(O)c1C2=O)CC(O)(C(C)=O)CC3O (stereo unspecified)
inactive: [1] 61.5% | [2] 12.5% | [3] 39% | [4] 17.1% | [5] 34.4% | [6] 50.5%

N#Cc1cccc(O)c1
inactive: [1] -3.45% | [2] -10.7% | [3] -2.45% | [4] 20.1% | [5] 13.7% | [6] 12%

C[Si](C)(C)C#CC(O)CS(=O)c1ccccc1 (stereo unspecified)
inactive: [1] -19.5% | [2] -19.4% | [3] -13.3% | [4] -3.7% | [5] -6.45% | [6] -17.1%

C#CC(CC(C)CC(C)(C)C)N(C)C (stereo unspecified)
inactive: [1] 39% | [2] 22.8% | [3] 16.2% | [4] 17.8% | [5] 3.8% | [6] 31.3%

O=c1n(CCO)nc2n1CCCN2
inactive: [1] 7.3% | [2] 10.9% | [3] 7.2% | [4] -15.8% | [5] 7.5% | [6] 5.6%

Cc1ccsc1/C=N/NC(N)=S
inactive: [1] 30% | [2] -7% | [3] 32.5% | [4] 5.55% | [5] 9.2% | [6] 28.7%

Cc1n[nH]c(=S)n1C
inactive: [1] -25.2% | [2] -6.05% | [3] -4.25% | [4] -23.2% | [5] 8.55% | [6] 12.8%

O=C1Nc2ccc3[nH]ncc3c2C1=O
inactive: [1] 11.7% | [2] -0.65% | [3] -2.45% | [4] -11.8% | [5] -9.55% | [6] 7.6%

CC1=C(/C=C/Cl)CC(Cl)C(C)(Cl)C1 (stereo unspecified)
inactive: [1] -2.25% | [2] -10.4% | [3] -4.5% | [4] 12.5% | [5] -0.45% | [6] -45.2%

CCCCCCCCCCCCCCCCSCCOC(=O)C1C2CCC(O2)C1C(=O)O (stereo unspecified)
inactive: [1] 55.9% | [2] -18.4% | [3] 10.4% | [4] 13.9% | [5] 30.2% | [6] 37.6%

CC(=O)Oc1ccc(C2c3cc(OC(C)=O)c(OC(C)=O)cc3CC3C(=O)OCC32)cc1OC(C)=O (stereo unspecified)
inactive: [1] 2.45% | [2] -4.85% | [3] 2.6% | [4] -36.3% | [5] 12.3% | [6] 1.1%

O=C(/C=C/c1ccc(O)c(O)c1)c1ccc(O)c(O)c1O
inactive: [1] 14.3% | [2] -5.15% | [3] 4.45% | [4] -57.9% | [5] 8.55% | [6] 19.5%

COC(=O)C(C)CN1CCCCC1 (stereo unspecified)
inactive: [1] 20.1% | [2] 6.2% | [3] 22.1% | [4] -6.45% | [5] 31.9% | [6] 19.9%

CN(C)C(=O)CCOc1ccccc1
inactive: [1] 0.55% | [2] -12.6% | [3] -18.9% | [4] -56.3% | [5] -7.05% | [6] -7.2%

Cc1ccccc1NP1(Nc2ccccc2C)=NP(Nc2ccccc2C)(Nc2ccccc2C)=NP(Nc2ccccc2C)(Nc2ccccc2C)=NP(Nc2ccccc2C)(Nc2ccccc2C)=N1
inactive: [1] 0.8% | [2] -0.9% | [3] 23.6% | [4] -5.3% | [5] -6.95% | [6] -9.7%

COc1cc(NCc2c(O)ccc3ccccc23)c2ncccc2c1
inactive: [1] 46.1% | [2] 28.1% | [3] 13.1% | [4] -11.2% | [5] 7.75% | [6] 62.8%

c1ccc(-n2cccc2)cc1
inactive: [1] 7.4% | [2] 7.05% | [3] 9.25% | [4] -30% | [5] -3.7% | [6] -11.6%

Brc1cc(Br)c(Br)cc1Br
inactive: [1] 6.1% | [2] 5.7% | [3] 8.6% | [4] 13.8% | [5] -3.65% | [6] 12.3%

NC(=O)N/N=C/C(Cc1ccccc1)=N/OCc1ccccc1
inactive: [1] -6.9% | [2] -1.8% | [3] -0.45% | [4] -17.6% | [5] 16.4% | [6] -1.75%

CC(C)(C)OC(=O)N/N=C\c1ccnc2ccccc12
inactive: [1] -8.1% | [2] -8.75% | [3] 3.2% | [4] -15.7% | [5] -6.5% | [6] -1.95%

CCCCCCCCCCCC(=O)c1c(O)cccc1O
inactive: [1] -10.1% | [2] -16.1% | [3] 7.75% | [4] 16.9% | [5] 10.7% | [6] -20.1%

N#C/C(=C\c1c[nH]c2ccccc12)C(=O)c1ccc(O)c(O)c1
inactive: [1] -6.55% | [2] 0.25% | [3] -20.6% | [4] 18.1% | [5] 2.95% | [6] -6.95%

CCCCCCC1NC(=S)N(c2ccccc2)C1=O (stereo unspecified)
inactive: [1] -12.1% | [2] 0.5% | [3] 48.5% | [4] -5% | [5] 21.2% | [6] -6.2%

Nc1c(N2CCCCC2)c(=O)nc2[nH]/c(=C\c3ccco3)c(=O)n12
inactive: [1] 5.45% | [2] -26.1% | [3] 10.9% | [4] -21.4% | [5] 8.8% | [6] -7.6%

O=C(/C=C/c1ccc(OCCSCCCCCCCCCCSCCOc2ccc(/C=C/C(=O)c3ccc(Cl)cc3)cc2)cc1)c1ccc(Cl)cc1
inactive: [1] -26.9% | [2] -25.1% | [3] -21.9% | [4] 13.7% | [5] -8.95% | [6] -29.9%

CCCc1c(O)cccc1O
inactive: [1] 13.8% | [2] 6.55% | [3] 16.9% | [4] 0.9% | [5] -5.55% | [6] 11%

CC1=C(C(=O)NCc2ccccc2)C(c2ccccc2C)C(C(=O)NCc2ccccc2)=C(C)N1
inactive: [1] 52.1% | [2] 26% | [3] 31.6% | [4] -10.9% | [5] 36% | [6] 25.4%

O=C(NC(=Nc1ccccc1)SCSC(=Nc1ccccc1)NC(=O)c1ccco1)c1ccco1
inactive: [1] -5.85% | [2] -7.9% | [3] -45.7% | [4] 12.7% | [5] -4.7% | [6] -12.4%

COc1ccc(CC(=O)NCCc2ccc(OC)c(OC)c2OC)cc1
inactive: [1] 8.95% | [2] -34.7% | [3] -30% | [4] 8.3% | [5] -10.7% | [6] -32.8%

Cc1ccc(NC(=O)NCCCN2CCOCC2)cc1NC(=O)NCCCN1CCOCC1
inactive: [1] -11.8% | [2] -22.6% | [3] 3.85% | [4] 17.2% | [5] 8.3% | [6] 7.05%

O=C(O)C(=O)Cc1ccccc1
inactive: [1] 11.2% | [2] -14.2% | [3] -4.85% | [4] 19.9% | [5] 0.85% | [6] 14.9%
